Inconclusive results are not listed. Where a call stands in place of a potency, no number is given. The source holds several records for some structures; these can differ, active in one and inactive in another. Active and inactive are the calls of the source. Unless noted, the call rests on the fitted dose curve; in most records, active means well fitted curve in the direction sought with a large enough effect in the repeat runs; inconclusive means weak or mixed curves; inactive means no such curve, though single readings can be large; an effect the other way counts as inactive or inconclusive.
Key:
[1] = target: Peroxisome proliferator-activated receptor delta (Homo sapiens) (UniProt Q03181); assay: qHTS assay to identify small molecule agonists of the peroxisome proliferator-activated receptor delta (PPARd) signaling pathway (AID 743212; calls by dose curve)
Peroxisome proliferator-activated receptor delta (Homo sapiens), sequence (Q03181 whole entry, looked up): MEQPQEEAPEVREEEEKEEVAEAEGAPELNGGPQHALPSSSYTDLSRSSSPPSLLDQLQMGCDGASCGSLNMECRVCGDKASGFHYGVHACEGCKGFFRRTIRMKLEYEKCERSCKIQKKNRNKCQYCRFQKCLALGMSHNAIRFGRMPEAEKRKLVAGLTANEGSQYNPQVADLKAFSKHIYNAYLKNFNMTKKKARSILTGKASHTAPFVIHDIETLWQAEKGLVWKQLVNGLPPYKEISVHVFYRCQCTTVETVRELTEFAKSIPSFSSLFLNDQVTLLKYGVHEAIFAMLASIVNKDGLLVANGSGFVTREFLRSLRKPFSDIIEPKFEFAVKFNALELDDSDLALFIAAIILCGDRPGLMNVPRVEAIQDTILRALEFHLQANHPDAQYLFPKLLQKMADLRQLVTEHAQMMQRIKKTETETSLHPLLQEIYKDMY
Summary of the method: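 A PPARd-bla HEK293H line with beta-lactamase under an Upstream Activator Sequence is treated with compounds at 37 C. Substrate loading for 2 h at room temperature precedes the fluorescence measurement.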

[2] = qHTS assay to identify small molecule antagonists of the peroxisome proliferator-activated receptor delta (PPARd) signaling pathway - cell viability counter screen (AID 743213); further: nearly all actives have a fitted effect of over 50% in size; further: potency means the concentration at half of the fitted maximal effect
Summary of the method: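 Viability counter-screen, qHTS format: PPARd-bla HEK293H, L165041 300 nM final, 17 h compound exposure at 37 C, CellTiter-Glo luminescence after 30 min RT.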

[3] = target: Peroxisome proliferator-activated receptor delta (Homo sapiens) (UniProt Q03181); assay: qHTS assay to identify small molecule antagonists of the peroxisome proliferator-activated receptor delta (PPARd) signaling pathway (AID 743215; active means well fitted inhibition curve with a large enough effect in the signal ratio in the repeat runs, not every such curve was filed as active; the % refers to the signal ratio;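 further: cells stimulated with agonist L165041 at 300 nM final during compound exposure; series mostly up to about 62 µM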)
Summary of the method: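 PPARd UAS-bla HEK293H cells were pre-incubated 5 h at 37 C, then given test compounds in DMSO plus agonist L165041 (300 nM final). After 17 h at 37 C, beta-lactamase FRET substrate was added; fluorescence read after 2 h at room temperature.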

[4] = target: Bile acid receptor (Homo sapiens) (UniProt Q96RI1); assay: qHTS assay to identify small molecule antagonists of the farnesoid-X-receptor (FXR) signaling pathway (AID 743217; active means well fitted inhibition curve with a large enough effect in the signal ratio in the repeat runs, not every such curve was filed as active; the % refers to the signal ratio)
Bile acid receptor (Homo sapiens), sequence (Q96RI1 whole entry, looked up): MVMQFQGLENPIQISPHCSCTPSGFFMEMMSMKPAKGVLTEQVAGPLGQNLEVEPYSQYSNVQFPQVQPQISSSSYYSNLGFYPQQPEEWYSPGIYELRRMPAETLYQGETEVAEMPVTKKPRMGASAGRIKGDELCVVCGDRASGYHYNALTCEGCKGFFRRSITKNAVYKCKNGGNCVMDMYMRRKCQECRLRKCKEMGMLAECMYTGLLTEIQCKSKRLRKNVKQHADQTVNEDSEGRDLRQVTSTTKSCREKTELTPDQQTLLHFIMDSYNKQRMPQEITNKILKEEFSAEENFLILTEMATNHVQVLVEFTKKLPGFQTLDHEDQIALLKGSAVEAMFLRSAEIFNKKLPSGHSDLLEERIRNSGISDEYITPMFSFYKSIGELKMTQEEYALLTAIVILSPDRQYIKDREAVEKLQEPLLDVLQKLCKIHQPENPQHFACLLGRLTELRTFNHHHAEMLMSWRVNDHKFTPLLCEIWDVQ
Summary of the method: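 FXR-UAS-bla HEK 293T cells pre-incubated 5 h at 37 °C, then exposed to compounds with chenodeoxycholic acid (50 uM final) for 16 h at 37 °C. Beta-lactamase reporter read by LiveBLAzer B/G FRET substrate fluorescence after 2 h at room temperature.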

[5] = qHTS assay to identify small molecule agonists of the farnesoid-X-receptor (FXR) signaling pathway - cell viability counter screen (AID 743218); further: nearly all actives have a fitted effect of over 45% in size; further: potency means the concentration at half of the fitted maximal effect
Summary of the method: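 FXR-UAS-bla HEK 293T cells, plated 5 h at 37 C, were exposed to compounds for 16 h at 37 C. CellTiter-Glo was then added to the same wells as the bla readout; luminescence read after 30 min at room temperature.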

[6] = qHTS assay to identify small molecule antagonists of the farnesoid-X-receptor (FXR) signaling pathway - cell viability counter screen (AID 743221; active means well fitted cell-killing curve with a large enough effect in the repeat runs, not every such curve was filed as active; further: nearly all actives have a fitted effect of over 50% in size; further: potency means the concentration at half of the fitted maximal effect)
Summary of the method: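 In GeneBLAzer FXR-UAS-bla HEK 293T cells stimulated with 50 uM chenodeoxycholic acid (final), compounds acted for 16 h at 37 C. Viability was assessed afterwards by CellTiter-Glo luminescence.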

[7] = target: Vitamin D3 receptor (Homo sapiens) (UniProt P11473); assay: qHTS assay to identify small molecule agonists of the vitamin D receptor (VDR) signaling pathway (AID 743222; calls by dose curve)
Vitamin D3 receptor (Homo sapiens), sequence (P11473 whole entry, looked up): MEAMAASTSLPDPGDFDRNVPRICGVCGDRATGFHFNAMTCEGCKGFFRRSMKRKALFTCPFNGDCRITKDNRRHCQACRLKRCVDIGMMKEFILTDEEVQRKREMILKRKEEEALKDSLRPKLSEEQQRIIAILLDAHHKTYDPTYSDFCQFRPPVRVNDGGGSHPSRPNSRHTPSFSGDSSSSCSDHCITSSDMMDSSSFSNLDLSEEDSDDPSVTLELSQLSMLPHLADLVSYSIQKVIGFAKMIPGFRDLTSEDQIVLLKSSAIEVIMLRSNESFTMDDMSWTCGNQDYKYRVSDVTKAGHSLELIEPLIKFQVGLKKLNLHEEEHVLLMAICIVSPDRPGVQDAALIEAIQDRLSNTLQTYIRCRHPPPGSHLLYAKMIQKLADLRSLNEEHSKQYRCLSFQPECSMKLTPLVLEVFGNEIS
Summary of the method: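 VDR-bla cells were plated 4 h at 37C/5% CO2, then exposed to compounds in DMSO for 16 h. After LiveBLAzer B/G FRET substrate addition and 2 h at room temperature, beta-lactamase reporter fluorescence was read.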

[8] = target: Vitamin D3 receptor (Homo sapiens) (UniProt P11473); assay: qHTS assay to identify small molecule antagonists of the vitamin D receptor (VDR) signaling pathway (AID 743223; active means well fitted inhibition curve with a large enough effect in the signal ratio in the repeat runs, not every such curve was filed as active; the % refers to the signal ratio)
Summary of the method: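 Agonist 1alpha,25-dihydroxyvitamin D3 (3 nM in well) was added with each compound to VDR-bla cells preincubated 4 h. Cells stood 16 h at 37C, then FRET substrate 2 h at room temperature; fluorescence intensity recorded.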

[9] = qHTS assay to identify small molecule agonists of the vitamin D receptor (VDR) signaling pathway - cell viability counter screen (AID 743224); further: nearly all actives have a fitted effect of over 50% in size; further: potency means the concentration at half of the fitted maximal effect
Summary of the method: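 VDR-bla cells were preincubated 4 h at 37C/5% CO2, then exposed to compounds for 16 h. After the 2 h room-temperature bla FRET read, CellTiter-Glo was added to the same wells and luminescence read after 30 min.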

[10] = qHTS assay to identify small molecule antagonists of the vitamin D receptor (VDR) signaling pathway - cell viability counter screen (AID 743225); further: nearly all actives have a fitted effect of over 50% in size; further: potency means the concentration at half of the fitted maximal effect
Summary of the method: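 Luminescent cell viability (CellTiter-Glo) in VDR-bla HEK 293T cells after 16 h compound exposure at 37C in the presence of 3 nM final 1-alpha,25-dihydroxy vitamin D3.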

[11] = qHTS assay to identify small molecule agonists of the NFkB signaling pathway - cell viability counter screen (AID 1159515; calls by dose curve; further: nearly all actives have a fitted effect of over 55% in size; further: potency means the concentration at half of the fitted maximal effect)
Summary of the method: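 NFkB-bla ME-180 cells, 2,000/well, were plated overnight at 37 C, 5% CO2, then exposed to compounds in DMSO for 5 hr. After the bla FRET read, CellTiter-Glo was added to the same wells; luminescence was read after 30 min at room temperature.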

[12] = qHTS assay to identify small molecule agonists of the endoplasmic reticulum stress response signaling pathway (AID 1159516; active means well fitted activation curve with a large enough effect in the signal ratio in the repeat runs, not every such curve was filed as active; the % refers to the signal ratio)
Summary of the method: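 CellSensor ESRE-bla HeLa cells, carrying a beta-lactamase reporter driven by the ER stress response element, were plated overnight and exposed to compounds for 5 hr at 37 C. Reporter activity was read as FRET substrate fluorescence after 2 hr at room temperature.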

[13] = qHTS assay to identify small molecule agonists of the endoplasmic reticulum stress response signaling pathway - cell viability counter screen (AID 1159517; calls by dose curve; further: nearly all actives have a fitted effect of over 50% in size; further: potency means the concentration at half of the fitted maximal effect)
Summary of the method: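 CellTiter-Glo was added to wells already read for beta-lactamase FRET, and luminescence was recorded 30 min later. Cells: ESRE-bla HeLa, 1,500 per well, compound exposure 5 hr at 37 C.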

[14] = qHTS assay to identify small molecule antagonists of the retinoid-related orphan receptor gamma (ROR-gamma) signaling pathway - cell viability counter screen (AID 1159520); further: nearly all actives have a fitted effect of over 50% in size; further: potency means the concentration at half of the fitted maximal effect
Summary of the method: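 Tet-on ROR gamma CHO cells (1,000/well) were plated 4 hr, given compounds in DMSO for 2 hr at 37 C, then induced with 1 uM final doxycycline for 16 hr. Viability was read as ATP by CellTiter-Glo luminescence after 30 min.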

[15] = target: Nuclear receptor ROR-gamma (Homo sapiens) (UniProt P51449); assay: qHTS assay to identify small molecule antagonists of the retinoid-related orphan receptor gamma (ROR-gamma) signaling pathway (AID 1159521; further: nearly all actives have a fitted effect of over 50% in size; further: potency means the concentration at half of the fitted maximal effect)
Summary of the method: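 CHO cells expressing RORγ under a TET-on promoter, luciferase under RORE control. Dox 1 uM final, 16 h; compounds added 2 h prior. Luminescence decrease measured.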

[16] = qHTS assay to identify small molecule agonists of the AP-1 signaling pathway - cell viability counter screen (AID 1159525; calls by dose curve; further: nearly all actives have a fitted effect of over 55% in size; further: potency means the concentration at half of the fitted maximal effect)
Summary of the method: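 ME-180 AP-1-bla, 2500 cells/well, Opti-MEM + 0.5% dialyzed FBS; overnight 37 °C; cpd 15-pt titration, 5 h 37 °C; CellTiter-Glo 30 min RT; luminescence read; normalised to TOAB and DMSO controls.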

[17] = qHTS assay to identify small molecule agonists of the AP-1 signaling pathway (AID 1159526; calls by dose curve)
[18] = qHTS assay to identify small molecule agonists of the peroxisome proliferator-activated receptor delta (PPARd) signaling pathway - cell viability counter screen (AID 743211); further: nearly all actives have a fitted effect of over 55% in size
Summary of the method: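 Luminescent ATP viability assay (CellTiter-Glo, 30 min RT) in UAS-bla HEK293H cells carrying the PPAR delta reporter construct, 3000 cells/well, after a 17 h compound treatment at 37 C.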

[19] = target: Bile acid receptor (Homo sapiens) (UniProt Q96RI1); assay: qHTS assay to identify small molecule agonists of the farnesoid-X-receptor (FXR) signaling pathway (AID 743220; active means well fitted activation curve with a large enough effect in the signal ratio in the repeat runs, not every such curve was filed as active; the % refers to the signal ratio)
Summary of the method: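 Beta-lactamase reporter under UAS control in GeneBLAzer FXR HEK 293T cells (5000/well) measured with LiveBLAzer FRET substrate after 2 h at room temperature. Compound exposure lasted 16 h at 37C.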

[20] = target: Retinoic acid receptor RXR-alpha (Homo sapiens) (UniProt P19793); assay: qHTS assay to identify small molecule agonists of the RXR signaling pathway (AID 1159527; calls by dose curve; further: nearly all actives have a fitted effect of over 35% in size)
Retinoic acid receptor RXR-alpha (Homo sapiens), sequence (P19793 whole entry, looked up): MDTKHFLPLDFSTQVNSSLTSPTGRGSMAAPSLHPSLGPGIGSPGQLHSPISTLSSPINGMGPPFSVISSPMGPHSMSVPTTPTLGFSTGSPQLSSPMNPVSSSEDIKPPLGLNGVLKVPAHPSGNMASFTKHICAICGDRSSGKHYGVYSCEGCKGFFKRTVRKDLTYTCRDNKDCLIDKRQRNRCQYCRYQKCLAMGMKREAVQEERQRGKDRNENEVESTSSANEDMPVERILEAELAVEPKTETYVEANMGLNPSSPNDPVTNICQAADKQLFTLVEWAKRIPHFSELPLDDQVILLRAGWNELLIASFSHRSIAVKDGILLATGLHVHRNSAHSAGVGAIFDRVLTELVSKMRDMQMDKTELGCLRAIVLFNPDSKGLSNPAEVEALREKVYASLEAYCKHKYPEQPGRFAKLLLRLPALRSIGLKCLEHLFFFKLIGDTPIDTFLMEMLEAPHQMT
Summary of the method: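 Beta-lactamase reporter assay, agonist format. Engineered HEK 293T line, charcoal-stripped FBS at 2%, overnight (16 hr) exposure, fluorescence at 460 and 530 nm after 405 nm excitation.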

SMILES | outcome [1] | Potency [2] | Potency [3] | Potency [4] | Potency [5] | Potency [6] | outcome [7] | Potency [8] | Potency [9] | Potency [10] | Potency [11] | Potency [12] | Potency [13] | Potency [14] | Potency [15] | Potency [16] | Potency [17] | Potency [18] | outcome [19] | Potency [20]
CCOP(=O)(O)C(N)=O | inactive | inactive | inactive | inactive | inactive | inactive | inactive | inactive | inactive | inactive | inactive | inactive | inactive | inactive | inactive | inactive | inactive |  |  | 
O=C(Cc1ccccc1)OCCc1ccccc1 | inactive | inactive | inactive |  | inactive | inactive | inactive |  | inactive | inactive | inactive | inactive | inactive | inactive | inactive | inactive | inactive | inactive |  | 
O=C(O)CCCOc1ccc(Cl)cc1Cl |  | inactive |  |  |  | inactive | inactive |  | inactive | inactive | inactive | inactive | inactive | inactive | inactive | inactive | inactive |  |  | 
CC(C)(C)CC(C)(C)c1ccc(O)cc1 | inactive | 27.5 µM (active) | inactive |  | 54.8 µM (active) and inactive | 49 µM (active) |  |  | 15.5 µM (active) and inactive | 17.4 µM (active) | 21.9 µM (active) | inactive | 21.9 µM (active) | 27.3 µM (active) | 54.5 µM (active) and inactive | 17.4 µM (active) |  |  |  | 
C[C@H]1[C@@H]2Cc3ccc(O)cc3[C@@]1(C)CCN2C | inactive | inactive | inactive | inactive |  | inactive |  |  |  | inactive | inactive | inactive | inactive | inactive |  | inactive | inactive | inactive | inactive | inactive
C=CCSSCC=C | inactive | inactive | inactive |  | inactive | inactive |  | inactive | inactive | inactive | inactive | inactive | inactive | inactive |  | inactive | inactive | inactive |  | inactive
C[C@]12C=CC3=C4CCC(=O)C=C4CC[C@H]3[C@@H]1CC[C@@H]2O |  |  |  |  | inactive | inactive |  |  |  |  | inactive | inactive | inactive | inactive | inactive | inactive | inactive | inactive |  | 
CC(=O)NNc1ccccc1 |  |  |  | inactive |  |  | inactive | inactive |  |  | inactive | inactive | inactive | inactive | inactive | inactive | inactive |  | inactive | 
CCN(C(C)=O)c1cccc(-c2ccnc3c(C#N)cnn23)c1 |  | inactive |  |  | inactive | inactive | inactive | inactive | inactive | inactive | inactive | inactive | inactive | inactive | inactive | inactive | inactive |  |  | 
O=CC=O | inactive | inactive | inactive |  | inactive | inactive |  |  | inactive | inactive | inactive | inactive | inactive | inactive | inactive | inactive | inactive | inactive |  | 
CN(C)N | inactive | inactive | inactive |  |  | inactive | inactive | inactive | inactive | inactive | inactive | inactive | inactive | inactive | inactive | inactive | inactive | inactive |  | 
CN(C1CCCCC1)C1CCCCC1 | inactive | inactive | inactive |  |  | inactive | inactive | inactive | inactive | inactive | inactive | inactive | inactive | inactive | inactive | inactive | inactive | inactive |  | 
COC1CC(=C(c2cccs2)c2cccs2)C[N+](C)(C)C1 (configuration not stated) | inactive | inactive | inactive | inactive |  | inactive | inactive | inactive |  | inactive | inactive | inactive | inactive | inactive |  | inactive | inactive | inactive |  | inactive
